Measurements published in ChEMBL document CHEMBL1857833, “Screening and optimization of specific chemical series against human African Trypanosomiasis (HAT)”.
Out of some 4,400 compounds screened, about 390 (8.9%) showed an effect of 50% or more. What follows is part of a selection rich in strong results, with near analogues and random picks from the rest.

The molecules below were run on Trypanosoma brucei (assay: DNDI: Inhibition of Human African Trypanosomiasis, SBRI 427, in vitro at 2 ug.mL-1).
Assay type: functional

| Structure (SMILES) | % inhibition |
| --- | --- |
| Brc1ccc(-c2nc(CNCCc3ccccn3)co2)cc1 | -9% |
| COC(=O)C1CCN(Cc2coc(-c3cccc(F)c3)n2)CC1 | 6% |
| COc1ccc(-c2nc(CNCCCN3CCCCC3C)co2)cc1 (stereo not given) | 97% |
| CCOc1ccccc1-c1nc(CN(c2ccccc2)C2CCCCC2)co1 | -3% |
| Cc1ccc(Oc2ncccc2/C(=N/O)NCc2cccs2)c2c1CCC2 | 99% |
| Cc1ccc(-c2nc(CN3CCN(C/C=C/c4ccccc4)CC3)co2)cc1 | 8% |
| Cc1ccc(Oc2nc(C)ccc2/C(=N/O)NCc2ccco2)cc1 | 37% |
| Cc1cc(C)cc(CN/C(=N\O)c2cccnc2Oc2c(F)c(F)cc(F)c2F)c1 | -3% |
| COc1ccc(Oc2nc(C)ccc2/C(=N/O)N2CCC=N2)cc1 | 8% |
| CC(C)c1ccc(COc2ncccc2/C(=N/O)NC2CCCC2)cc1 | 21% |
| Cc1ccc(Oc2ncccc2/C(=N/O)NCc2ccccc2)c2c1CCC2 | 99% |
| COc1cccc(-c2nc(CN(C)CCC#N)co2)c1 | 4% |
| COc1ccc(CN/C(=N\O)c2cccnc2Oc2ccc(C)c3c2CCC3)cc1 | 9% |
| CC(NCc1coc(-c2ccc(Br)cc2)n1)C1CCCCC1 (stereo not given) | 36% |
| CCOc1ccc(Oc2cc(/C(=N/O)Nc3ccccc3)ccn2)cc1 | 24% |
| Cc1cc(C)cc(CN/C(=N\O)c2ccc(C)nc2Oc2ccc(C)cc2C)c1 | 18% |
| COCC(C)N/C(=N\O)c1ccnc(Oc2ccc(SC)cc2)c1 (stereo not given) | 86% |
| Cc1ccc(Oc2nc(C)ccc2/C(=N/O)NC2CCCC2)c(C)c1 | 25% |
| CCN(Cc1coc(-c2cccc(OC)c2)n1)c1cccc2ccccc12 | 11% |
| Clc1ccc(-c2nc(CNCCCN3CCCC3)co2)c(Cl)c1 | 98% |
| CCOc1cccc(-c2nc(CN(C)Cc3cc(OC)c(OC)c(OC)c3)co2)c1 | 18% |
| O/N=C(\NC1CCCC1)c1cccnc1Oc1ccccc1F | 96% |

| Structure (SMILES) | % inhibition |
| --- | --- |
| Clc1ccc(-c2nc(CN3CCN(c4ncccn4)CC3)co2)c(Cl)c1 | 58% |
| CCCCCC(C)NCc1coc(-c2ccccc2OCC)n1 (stereo not given) | 99% |
| CCOc1ccc(-c2nc(CNC3CCCCCC3)co2)cc1 | 20% |
| Cc1ccccc1CN/C(=N\O)c1cccnc1Oc1c(F)cccc1F | 95% |
| O/N=C(\NC1CCC1)c1ccc(Oc2ccc3oc4ccccc4c3c2)nc1 | 94% |
| COc1cc(-c2nc(Cn3ccnc3C)co2)cc(OC)c1OC | -1% |
| CCN(Cc1ccccc1)Cc1coc(-c2ccccc2)n1 | 9% |
| CC(C)COc1ncccc1/C(=N/O)NCc1ccco1 | 3% |
| Cc1ccc(-c2nc(CN3CCC(N4CCCCC4)CC3)co2)cc1 | 3% |
| CCCCCC(C)NCc1coc(-c2ccc(OC)cc2)n1 (stereo not given) | 23% |
| COc1ccc(-c2nc(CNC(C)c3cccc4ccccc34)co2)cc1 (stereo not given) | 13% |
| CC1CCC(C)N1/C(=N\O)c1cccnc1Oc1ccc(F)cc1Cl (stereo not given) | 24% |
| COc1ccc(CNCc2coc(-c3ccc(F)cc3)n2)cc1OC | -5% |
| CCOc1ccc(-c2nc(CNCc3ccc(OC)cc3OC)co2)cc1 | -17% |
| O/N=C(/c1ccc(Oc2ccc(-n3ccnc3)cc2)nc1)N1CC=CC1 | 16% |
| CSc1ccc(Oc2nc(C)ccc2/C(=N/O)NCC2CC2)cc1C | 14% |
| Cc1ccc(/C(=N/O)N2C(C)CCC2C)c(OCc2ccccc2C)n1 (stereo not given) | 21% |
| CSc1ccc(Oc2ncccc2/C(=N/O)NCc2cccnc2)cc1C | 10% |
| COc1ccc(-c2nc(CN(C)C3CCN(Cc4ccccc4)C3)co2)cc1 (stereo not given) | -9% |
| CC1CC(N/C(=N\O)c2ccc(Oc3ccc4ccccc4c3)nc2)CC(C)(C)C1 (stereo not given) | 4% |
| COc1ccc(Oc2cc(/C(=N/O)N3CCC=N3)ccn2)cc1 | 39% |
| Clc1ccc(-c2nc(Cn3cnc(-c4ccccc4)c3)co2)c(Cl)c1 | 7% |

| Structure (SMILES) | % inhibition |
| --- | --- |
| CC1CCc2ccccc2N1/C(=N\O)c1cccnc1Oc1ccc(-n2cncn2)cc1 (stereo not given) | 81% |
| CC(C)c1ccc(Oc2ncccc2/C(=N/O)NC2CCc3ccccc32)cc1 (stereo not given) | 100% |
| O/N=C(\NC1CCc2ccccc21)c1cccnc1Oc1ccc(-n2cncn2)cc1 (stereo not given) | 31% |
| CN1CCCC1CCNCc1coc(-c2cccs2)n1 (stereo not given) | -4% |
| Cc1nccn1/C(=N\O)c1ccc(Oc2ccc(Cl)cc2)nc1 | 5% |
| CC(C)N1CCN(/C(=N\O)c2cccnc2Oc2cccc(C(F)(F)F)c2)CC1 | 101% |
| CSCCN/C(=N\O)c1ccc(Oc2ccc(Cl)cc2)nc1 | -6% |
| CCOc1ccccc1-c1nc(CN2CCC=N2)co1 | -3% |
| CCN(Cc1ccccc1)Cc1coc(-c2cccc(F)c2)n1 | 14% |
| COc1cccc(N2CCN(Cc3coc(-c4ccc(F)cc4)n3)CC2)c1 | -1% |
| CCCN/C(=N\O)c1cccnc1Oc1ccc(C)c2c1CCC2 | 42% |
| Cc1ccc(/C(=N/O)NCC2CCCCC2)c(OCc2ccccn2)n1 | 43% |
| O/N=C(/c1cccnc1Oc1ccc(F)c(Cl)c1)N1CCN(c2ccc(F)cc2)CC1 | -10% |
| COc1ccc(CNCc2coc(-c3ccc(C(C)(C)C)cc3)n2)c(OC)c1 | 69% |
| O/N=C(/c1ccnc(Oc2cccc3c2CCCC3)c1)N1CCSCC1 | 91% |
| Cc1cc(Oc2nc(C)ccc2/C(N)=N/O)cc(C(C)C)c1 | 55% |
| Clc1ccccc1-c1nc(CNCCc2ccccc2)co1 | -15% |
| Fc1cccc(-c2nc(CN(Cc3ccccn3)Cc3ccccn3)co2)c1 | 4% |
| Cc1ccc(/C(=N/O)NCc2ccccc2)c(OCc2ccccn2)n1 | 13% |
| COc1ccc(OC)c(NCc2coc(-c3ccc(C)cc3)n2)c1 | 0% |
| COc1ccc(Oc2ncccc2/C(=N/O)NCC2CCCO2)cc1 (stereo not given) | -15% |
| Cc1ccc(/C(=N/O)NCc2cc(F)cc(F)c2)c(Oc2cccc(F)c2)n1 | 28% |

| Structure (SMILES) | % inhibition |
| --- | --- |
| Cc1cc(C)cc(Oc2ccc(/C(=N/O)Nc3ccccc3)cn2)c1 | 0% |
| CCC(CC)N/C(=N\O)c1ccc(C)nc1Oc1ccc(SC)c(C)c1 | 6% |
| Cc1ccc(/C(=N/O)NC2CCc3ccccc32)c(OCc2ccccn2)n1 (stereo not given) | 5% |
| CCN(/C(=N\O)c1ccnc(Oc2ccc(Cl)cc2)c1)C(C)C | 74% |
| COc1cccc(Oc2ccc(/C(=N/O)NCC3CCCCC3)cn2)c1 | 87% |
| Cc1ccc(/C(=N/O)n2ccnc2C)c(OCC(F)(F)F)n1 | 21% |
| c1ccc2c(-c3nc(CNCCN4CCOCC4)co3)cccc2c1 | 7% |
| COc1cc(-c2nc(CN3CCCc4ccccc43)co2)cc(OC)c1OC | 6% |
| CCC(C)(C)N/C(=N\O)c1cccnc1OCC(C)(C)C | 11% |
| Cc1cccc(Oc2nc(C)ccc2/C(=N/O)NCc2ccccc2)c1 | 6% |
| Cc1ccc(/C(=N/O)N2CCSCC2)c(Oc2ccc3ccccc3c2)n1 | 12% |
| CC(C)COc1ncccc1/C(=N/O)NCc1c(F)cccc1F | -9% |
| CCOc1ccccc1CN/C(=N\O)c1cccnc1Oc1ccc(C(C)C)cc1 | 99% |
| CCc1nc(C)cn1Cc1coc(-c2cccc(OC)c2)n1 | -9% |
| COc1ccc(-c2nc(CNCC3CCCCC3)co2)cc1 | 10% |
| Cc1ccc(/C(=N/O)NCc2ccncc2)c(Oc2cc(Cl)ccc2Cl)n1 | -10% |
| CC(C)(C)CNCc1coc(-c2ccccc2Br)n1 | 7% |
| Cc1cc(C)cc(Oc2ccc(/C(=N/O)NC3CCc4ccccc43)cn2)c1 (stereo not given) | 12% |
| COc1ccc(CN/C(=N\O)c2ccc(C)nc2Oc2ccc(F)cc2)cc1 | 30% |
| Fc1ccc(-c2nc(CNC3CCCCC3)co2)cc1 | 8% |
| Cc1ccc(-c2nc(CN3CCN(c4cc(C)nc5ccccc45)CC3)co2)cc1 | 12% |
| Cc1ccc(/C(=N/O)NCc2ccco2)c(Oc2cc(Cl)ccc2Cl)n1 | 62% |

| Structure (SMILES) | % inhibition |
| --- | --- |
| Fc1ccc(-c2nc(CN3CCC(N4CCCCC4)CC3)co2)cc1 | 4% |
| COCC(C)N/C(=N\O)c1cccnc1Oc1ccc(F)cc1 (stereo not given) | 13% |
| CSc1ccc(Oc2cc(/C(=N/O)NCC3CCCO3)ccn2)cc1 (stereo not given) | 6% |
| COc1ccc(-c2nc(CN(C)Cc3cccc4ccccc34)co2)cc1 | -11% |
| COc1cccc(CN/C(=N\O)c2ccc(C)nc2Oc2cc(Cl)ccc2Cl)c1 | -48% |
| O/N=C(\NCC1CCCO1)c1cccnc1Oc1ccc(-n2cncn2)cc1 (stereo not given) | 24% |
| O=C(c1ccco1)N1CCN(Cc2coc(-c3ccccc3F)n2)CC1 | 4% |
| COc1cc2c(cc1OC)C(C(C)C)N(Cc1coc(-c3ccccc3Cl)n1)CC2 (stereo not given) | 3% |
| O/N=C(/c1cccnc1Oc1ccccc1F)N1CCOCC1 | 13% |
| CN(Cc1coc(-c2ccccc2Cl)n1)CC1OCCO1 | 8% |
| Cc1cc(C)cc(CN/C(=N\O)c2cccnc2OCc2ccccc2F)c1 | 83% |
| Cc1ccc(/C(=N/O)N2CCCc3ccccc32)c(Oc2ccc3ccccc3c2)n1 | 15% |
| CCOc1ccc(-c2nc(CNCc3ccc(C(F)(F)F)cc3)co2)cc1 | -13% |
| Cc1ccc(CN/C(=N\O)c2ccnc(Oc3cccc4c3CCCC4)c2)o1 | 40% |
| CC(NCc1coc(-c2ccc(C(F)(F)F)cc2)n1)c1ccccc1 (stereo not given) | 2% |
| CC1CC(C)CN(/C(=N\O)c2ccnc(Oc3ccc(F)c(Cl)c3)c2)C1 (stereo not given) | 16% |
| O/N=C(\NC1CCC1)c1ccnc(Oc2cc(Cl)ccc2Cl)c1 | 95% |
| Cc1ccc(/C(=N/O)N2CCCC2)c(Oc2ccc3ccccc3c2)n1 | 25% |
| CCCN(CCC)Cc1coc(-c2cccs2)n1 | 22% |
| c1coc(-c2nc(CNC3CCCCC3)co2)c1 | 6% |
| CCC(C)(C)N/C(=N\O)c1ccc(C)nc1Oc1cccc(F)c1 | 13% |
| O/N=C(\NCCN1CCOCC1)c1ccc(Oc2cccc3cccnc23)nc1 | 9% |
